The record followed here is paper PMC4336329 (PLoS ONE, 2015).

Screen size: about 310,000 compounds; about 14,000 (4.5%) showed an effect of 50% or more. Effects have a minus sign here. The sample holds strong results, similar compounds and a random draw of the others, so the mix is not that of the screen.
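Further: peak tail current of the secondary pulse compared with the same well before compound.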

Chain of human ether-à-go-go-related gene (hERG) potassium channel (Q12809 whole entry, looked up): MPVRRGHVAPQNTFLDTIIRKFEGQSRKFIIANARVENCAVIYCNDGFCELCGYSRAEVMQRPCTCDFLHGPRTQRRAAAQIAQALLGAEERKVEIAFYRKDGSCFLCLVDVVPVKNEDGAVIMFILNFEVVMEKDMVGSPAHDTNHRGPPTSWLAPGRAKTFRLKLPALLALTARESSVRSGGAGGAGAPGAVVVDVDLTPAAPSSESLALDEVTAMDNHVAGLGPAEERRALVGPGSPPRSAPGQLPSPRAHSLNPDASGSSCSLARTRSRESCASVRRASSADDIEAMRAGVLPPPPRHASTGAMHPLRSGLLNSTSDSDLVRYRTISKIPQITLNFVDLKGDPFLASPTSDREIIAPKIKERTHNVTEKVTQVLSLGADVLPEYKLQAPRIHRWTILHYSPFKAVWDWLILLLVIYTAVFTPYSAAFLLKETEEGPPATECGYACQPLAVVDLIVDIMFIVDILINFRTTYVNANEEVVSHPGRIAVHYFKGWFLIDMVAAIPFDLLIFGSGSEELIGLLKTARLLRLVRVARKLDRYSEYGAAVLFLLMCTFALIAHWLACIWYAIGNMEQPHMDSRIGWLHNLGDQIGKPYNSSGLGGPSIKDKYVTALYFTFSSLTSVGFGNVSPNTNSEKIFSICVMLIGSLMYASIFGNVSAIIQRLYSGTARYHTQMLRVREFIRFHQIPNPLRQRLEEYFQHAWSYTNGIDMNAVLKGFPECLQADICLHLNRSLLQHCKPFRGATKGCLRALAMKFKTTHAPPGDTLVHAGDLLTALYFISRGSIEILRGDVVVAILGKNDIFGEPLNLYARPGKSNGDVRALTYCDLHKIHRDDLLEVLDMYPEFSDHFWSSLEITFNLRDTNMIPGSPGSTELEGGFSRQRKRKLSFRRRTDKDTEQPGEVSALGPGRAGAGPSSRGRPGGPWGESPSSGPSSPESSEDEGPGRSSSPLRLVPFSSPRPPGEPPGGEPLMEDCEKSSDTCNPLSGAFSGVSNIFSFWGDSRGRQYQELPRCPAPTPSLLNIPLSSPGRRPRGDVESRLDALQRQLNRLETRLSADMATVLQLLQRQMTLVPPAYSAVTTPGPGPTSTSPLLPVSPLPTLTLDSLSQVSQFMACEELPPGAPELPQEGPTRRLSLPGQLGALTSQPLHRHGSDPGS

This test addresses human ether-à-go-go-related gene (hERG) potassium channel (human, UniProt Q12809). The experiment in a line: primary screen, population patch clamp on CHO cells stably expressing hERG; higher = less effect of the substance.
`CC(C)(C)C(=O)Nc1ccc(C(=O)Nc2cc(NC(=O)c3ccc(NC(=O)C(C)(C)C)cc3)cc(C(=O)O)c2)cc1`: the “hERG current change (%, negative = inhibition) at 10uM” value is reported as 6.62%.
Then `CCOC(=O)C1CCN(c2c(NCc3ccc(N(C)C)cc3)c(=O)c2=O)CC1`, with -5.97%; and `CCOC(=O)c1cc(S(=O)(=O)N(C)Cc2ccccc2)cn1C`, with -11.7%.
`O=C(CSc1nnc(-c2ccccc2)n1Cc1ccco1)NCc1ccc2c(c1)OCO2`: the “hERG current change (%, negative = inhibition) at 10uM” value is -14.5%.
Consider `S=C(NCc1ccccn1)Nc1ccc(Cl)cc1Cl`, for which the “hERG current change (%, negative = inhibition) at 10uM” value is given as 6.07%.
Turning to `CC(CC(=O)Nc1ccc(S(=O)(=O)Nc2ncccn2)cc1)c1ccccc1` (centres unmarked), the “hERG current change (%, negative = inhibition) at 10uM” value is on record as 6.78%.
Take `C[C@@]12CCC=C[C@H]1[C@H](c1ccc(C(F)(F)F)cc1)N(Cc1ccccc1)C2=O`: the “hERG current change (%, negative = inhibition) at 10uM” value is 12.2%.
Then `CCCCN(CC)CCCNC(=S)Nc1ccc2nc3n(c(=O)c2c1)CCCCC3`, with -11.9%; and `O=C(NCCCc1ccccc1)c1ccc(-n2cncn2)c([N+](=O)[O-])c1`, with -60.5%; and `COc1ccc(C)cc1NC(=O)C(NCC1CCCO1)c1ccccc1` (centres unmarked), with -51.4%.
Then `CCN(CC)CCNC(=O)c1cc2c(-c3ccc(Cl)cc3)nn(C)c2s1`, with -69.6%; and `O=C(CSc1nnnn1-c1cccc(F)c1)Nc1nc2ccccc2s1`, with 8.36%.
As to `NC(=O)CSc1nnc(-c2ccc(S(=O)(=O)N3CCCCC3)cc2)n1-c1ccccc1`, the “hERG current change (%, negative = inhibition) at 10uM” value was -14.2%.
Then `CC/C(=N\N=C1\SC(C)C(=O)N1Cc1ccco1)c1ccccc1` (centres unmarked), with 4.18%.
Then `Cc1nn(-c2ccc([N+](=O)[O-])cc2)c(N)c1-c1ccccc1`, with -19.1%.
For `COc1ccc(C(=O)Nc2ccccc2N2CCN(C(=O)C(C)C)CC2)cc1Cl` the value was -30.9%.
`O=C(/C=C/c1ccccc1)N1CCOCC1`: the “hERG current change (%, negative = inhibition) at 10uM” value is listed as 13.9%.
For `CN1CCN(S(=O)(=O)c2cccc(C(=O)N(C)C(c3ccccc3)c3ccccc3)c2)CC1`, the “hERG current change (%, negative = inhibition) at 10uM” value stood at -4.72%.
For `CCOC(=O)C1(CCCc2ccccc2)CCN(C(=O)c2cnn(CC)c2)CC1` the value was -64.2%; for `Cc1ccc2nc(N3CCN(C)CC3)c(C=O)c(=O)n2c1`, 5.3%; for `CCCCN(CC)Cc1ccc(CNC(=S)Nc2c(C)cc(C)cc2C)o1`, -54.8%.
With `CN1CCN(S(=O)(=O)c2ccc(=O)[nH]c2)CC1`, the “hERG current change (%, negative = inhibition) at 10uM” value is on record as 7.85%.
Turning to `S=c1[nH]nc(-c2ccc(Cl)cc2Cl)n1-c1ccc2c(c1)OCCO2`, the “hERG current change (%, negative = inhibition) at 10uM” value is listed as 6.46%.
As to `Cc1ccc(C(=O)Nc2nc(N)n(-c3ccccc3)n2)cc1`, the “hERG current change (%, negative = inhibition) at 10uM” value is -0.817%.
For `CC(=O)c1c(CC(=O)O)[nH]n(-c2nc3ccccc3s2)c1=O` the value was 3.17%; for `CCO[C@H]1OC(C(=O)Nc2ccccc2)=C[C@@H](c2coc3ccccc3c2=O)[C@@H]1CCCO`, -28.5%.
For `COc1ccc(-n2cnnc2SCC(=O)Nc2cc(S(=O)(=O)N3CCCCC3)ccc2C)cc1`, the “hERG current change (%, negative = inhibition) at 10uM” value is -84%.
Then `Cl.OC(CNC1CCCC1)COc1ccc(-c2ccccc2)cc1` (centres unmarked), with -51.8%; and `O=C(COc1ccccc1)N1CCN(c2ncnc3c2cnn3-c2ccccc2)CC1`, with -73.6%; and `O=[N+]([O-])c1cccc(S(=O)(=O)N2CCN(c3ccccn3)CC2)c1`, with 4.57%.
Then `CC(C)C(=O)NCCc1nc(-c2ccccc2Cl)no1`, with 16.1%.
For `CCOC(=O)C1CCCN(C(=O)CSc2ccc(NC(C)=O)cc2)C1` (centres unmarked) the value was 14.9%.
In the case of `CCOC(=O)C1(CCOc2ccccc2)CCN(Cc2cc(OC)c(O)c(OC)c2)CC1`, the “hERG current change (%, negative = inhibition) at 10uM” value was -77.6%.
In the case of `COc1ccc(N=C2SC(C(=O)O)CC(=O)N2C)cc1` (centres unmarked), the “hERG current change (%, negative = inhibition) at 10uM” value turned out to be 1.4%.
For the molecule `COc1ccccc1OCC(=O)Nc1cc(S(=O)(=O)N2CCCCC2)ccc1N1CCCCC1`, the “hERG current change (%, negative = inhibition) at 10uM” value came out at 2.21%.
Then `COc1cc(C2NC(=O)c3ccccc3O2)cc(OC)c1OC` (centres unmarked), with -9.55%.
Take `O=C(Nc1ccc2c(c1)OCO2)c1cc(-c2ccccc2Cl)on1`: the “hERG current change (%, negative = inhibition) at 10uM” value worked out at 15.3%.
For `CC(C)(CO)NCc1cccc(OCc2ccc(Cl)cc2)c1` the value was -30.8%.
Then `CCC(C)(C)n1nnnc1C(c1cc2ccc(OC)cc2[nH]c1=O)N1CCc2ccccc2C1` (centres unmarked), with -27.9%.
Then `Br.O=C(CN1C2=NCCN2c2ccccc21)c1cccs1`, with -31.3%; and `O=C(c1cc(=O)c2ccccc2o1)N1CCN(c2ccccc2F)CC1`, with -15.3%; and `Cn1c(=O)c2[nH]c(N=Nc3ccc(N)cc3N)nc2n(C)c1=O`, with 28.7%.
Consider `Cc1ccc(CN2C(=O)CCC2C(=O)NCCc2ccccc2)cc1` (centres unmarked), for which the “hERG current change (%, negative = inhibition) at 10uM” value was found to be 7.99%.
For `COc1ccc(C(=O)NCc2ccc(-c3nc4ccccc4s3)cc2)cc1` the value was 10.1%; for `CCN(CC(=O)NCc1cccs1)C(=O)/C=C/c1ccc(OC)c(OC)c1`, -23.5%.
Then `C[N+](C)(CC#Cc1ccccc1)CC(=O)c1ccccc1.[Br-]`, with -13.5%.
For `Cc1ccc2cccnc2c1N` the value was 4.5%; for `COc1ccccc1NC(=O)COC(=O)CC(C)(C)CC1=NS(=O)(=O)c2ccccc2N1`, -69.9%; for `CCN(CC)CCn1c(=S)[nH]c2cc(C(=O)N3CC(C)CC(C)C3)ccc2c1=O` (centres unmarked), -14.7%.
Regarding `COc1ccc(C(=O)N2CCN(Cc3cc(OC)c(O)c(OC)c3)CC2)cc1OC.O=C(O)C(=O)O`, the “hERG current change (%, negative = inhibition) at 10uM” value is on record as 8.89%.
For `COc1cccc(-n2c(SCC(=O)Nc3nccs3)nnc2-c2ccoc2C)c1` the value was -76.8%; for `Cc1ccc(CN=c2c([N+](=O)[O-])nn(-c3cccc(C)c3)n2O)cc1`, -32.7%; for `CN1CCN(c2ccccc2NC(=O)c2ccccc2F)CC1`, -70.8%.
For `CCOC(=O)CSc1ccc2nnc(-c3cccnc3)n2n1` the value was -31%; for `CCCSc1nsc(NC(=O)C(c2ccccc2)c2ccccc2)n1`, 19.3%.
On to `Cc1cc(NC(=O)Cn2cnc3c(nnn3-c3cccc(F)c3)c2=O)no1`, for which the “hERG current change (%, negative = inhibition) at 10uM” value is given as 5.01%.
Then `COc1cc2c(cc1OC)C(C(=O)N1CCOCC1)C(c1cccs1)N(C)C2=O` (centres unmarked), with 4.09%.
For `COc1ccc(/C=C/C(=O)Nc2ccccc2)cc1S(=O)(=O)N1CCOCC1` the value was -52.2%.
Then `CCCCS(=O)(=O)N1CCC(C(=O)Oc2ccccc2OC)CC1`, with -9.14%; and `O=c1c2cc(NC(=S)N3CCCCC3)ccc2nc2n1CCCCC2`, with -55.7%; and `CCOc1ccccc1NC(=O)Nc1ccc(OC)nc1`, with 14.7%.
As for `O=C(CSc1nnc(CN2CCOCC2)n1-c1ccccc1)Nc1ccc(Cl)cc1`, the “hERG current change (%, negative = inhibition) at 10uM” value is -32.5%.
For `Cc1ccc(C(=O)Nc2cccc(S(=O)(=O)N3CCOCC3)c2)cc1[N+](=O)[O-]` the value was 24.5%; for `CCC(CC)c1nnc(NC(=O)c2cc(C(=O)OC)cc([N+](=O)[O-])c2)s1`, 7.7%; for `CCc1nnc(NS(=O)(=O)c2ccc(N3C(=O)C4CC=C(Cl)CC4C3=O)cc2)s1` (centres unmarked), 4.84%.
For the molecule `Br.C1=C(c2cccc3ccccc23)N2CCN=C2S1`, the “hERG current change (%, negative = inhibition) at 10uM” value was -34.5%.
Then `O=C(O)CCCCn1c(SCc2cc(=O)n3cc(Cl)ccc3n2)nc2ccsc2c1=O`, with 2.87%; and `CCN(CCCNC(=O)Cn1ncc2c([nH]c3ccc(C)cc32)c1=O)Cc1ccccc1`, with -58.5%.
`O=C(/C=C/c1cn(-c2ccccc2)nc1-c1ccc2c(c1)OCCO2)NCCO`: the “hERG current change (%, negative = inhibition) at 10uM” value is -51.1%.
Turning to `Cc1ccc(OCCCN2CCOCC2)cc1`, the “hERG current change (%, negative = inhibition) at 10uM” value was found to be 13.3%.
Then `CCCc1ccc(-c2cc(C(=O)N/N=C/c3ccc([N+](=O)[O-])o3)c3ccccc3n2)cc1`, with -1.61%; and `O=C(NCc1nnc(SCC(=O)N2CCCC2)o1)c1ccco1`, with -7.2%; and `COc1cccc(NC(=S)N2CCN(C/C=C/c3ccccc3)CC2)c1`, with -44.7%.
For `COc1ccc2c(c1)c(C(=O)N1CCN(C)CC1)c(C)n2-c1ccccc1` the value was -44%; for `CCn1c(O)c(N=NC(=O)CNC(=O)/C=C/c2ccco2)c2ccccc21`, 0.357%; for `CCCCNC(=O)[C@H]1C[C@H]1[C@@H](O)[C@H](CO)NC(=O)[C@H](COCc1ccccc1)NC(=O)OC(C)(C)C`, 21.5%.
For `COc1ccc(C(=O)Nc2cc(C(=O)O)cc(C(=O)O)c2)cc1Cl` the value was 19.5%; for `CC(C)(C)c1csc(NC(=O)c2ccc3nccnc3c2)n1`, -57.2%; for `O=C(NCc1cccnc1)c1cc(Sc2cccc(Cl)c2)nc2ccccc12`, -15.4%.
For the molecule `CN(C)c1ccc(/C=C/c2ccc3ccccc3[n+]2C)cc1.[I-]`, the “hERG current change (%, negative = inhibition) at 10uM” value is given as -59.9%.
For `CC[C@H](C)[C@H](NC(N)=O)C(=O)NCCc1ccc(OC)cc1` the value was -0.532%; for `Cc1ccccc1-n1c(C)nc2sccc2c1=O`, -2.18%; for `O=C(CCN1CCN(c2ccccc2F)CC1)Nc1ccc2c(c1)OCO2`, -27.6%.
For `CCCN1CCC(=O)N(CCSc2ccccc2)CC1` the value was -15.1%; for `CN1CCN(c2ccc(Cl)cc2NC(=O)c2cccc(S(=O)(=O)N(C)C)c2)CC1`, -36.9%.
`Cc1ccccc1OCC(O)Cn1c(=N)n(CCN2CCOCC2)c2ccccc21.Cl` (centres unmarked): the “hERG current change (%, negative = inhibition) at 10uM” value is -61.5%.
